From PubChem BioAssay (NCATS)
A number with no mark means an inactive call. Results filed as inconclusive are left out. Calls of active or inactive are those of the source. Unless noted, calls come from the whole dose curve; as a rule, active = well fitted curve in the direction sought with a large enough effect; inconclusive = small, poorly fitted or top-dose-only effect, or another doubt; inactive = no such curve, though single readings can be large; an effect the other way counts as inactive or inconclusive.

Tests used:
[1] = target: Lysosomal acid glucosylceramidase (Homo sapiens) (UniProt P04062); assay: Glucocerebrosidase-p2 (AID 348; in the data active = potency below about 10 µM; note: potency is the fitted concentration of half-maximal effect); details: purified GBA, blue fluorogenic substrate, 40 min
Sequence of Lysosomal acid glucosylceramidase (Homo sapiens) (P04062 whole entry, looked up): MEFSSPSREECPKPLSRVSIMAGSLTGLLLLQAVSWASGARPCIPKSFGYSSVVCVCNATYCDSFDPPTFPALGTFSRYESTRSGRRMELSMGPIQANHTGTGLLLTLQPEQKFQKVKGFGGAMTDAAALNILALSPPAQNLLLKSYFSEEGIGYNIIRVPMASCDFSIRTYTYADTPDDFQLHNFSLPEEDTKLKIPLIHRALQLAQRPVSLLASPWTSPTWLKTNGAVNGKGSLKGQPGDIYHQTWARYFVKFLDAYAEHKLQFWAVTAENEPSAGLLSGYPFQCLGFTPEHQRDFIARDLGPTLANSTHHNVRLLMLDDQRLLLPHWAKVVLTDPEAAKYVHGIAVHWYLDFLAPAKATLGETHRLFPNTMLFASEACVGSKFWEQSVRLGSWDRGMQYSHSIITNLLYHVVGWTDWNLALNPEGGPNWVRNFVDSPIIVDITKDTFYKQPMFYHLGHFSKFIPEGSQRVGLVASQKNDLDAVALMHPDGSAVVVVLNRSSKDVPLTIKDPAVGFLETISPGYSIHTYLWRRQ
How it was run: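 Normal human glucocerebrosidase (0.2 nM) with blue fluorogenic substrate (80 uM final) in citrate/phosphate pH 5.9 with 10mM sodium taurocholate, 0.01% tween-20; 40 min RT, NaOH/glycine stop; fluorescence Ex 365/Em 440; AC50 from a titration from 0.6 nM upwards.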

[2] = target: Cytochrome P450 1A2 (Homo sapiens) (UniProt P05177); assay: p450-cyp1a2 (AID 410; calls by dose curve; note: potency is the fitted concentration of half-maximal effect;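 for activity change, negative = inhibition: -100% = full effect of reference inhibitor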); details: recombinant CYP1A2, luciferin-ME demethylation, luminescence; series mostly up to 57 µM
Sequence of Cytochrome P450 1A2 (Homo sapiens) (P05177 whole entry, looked up): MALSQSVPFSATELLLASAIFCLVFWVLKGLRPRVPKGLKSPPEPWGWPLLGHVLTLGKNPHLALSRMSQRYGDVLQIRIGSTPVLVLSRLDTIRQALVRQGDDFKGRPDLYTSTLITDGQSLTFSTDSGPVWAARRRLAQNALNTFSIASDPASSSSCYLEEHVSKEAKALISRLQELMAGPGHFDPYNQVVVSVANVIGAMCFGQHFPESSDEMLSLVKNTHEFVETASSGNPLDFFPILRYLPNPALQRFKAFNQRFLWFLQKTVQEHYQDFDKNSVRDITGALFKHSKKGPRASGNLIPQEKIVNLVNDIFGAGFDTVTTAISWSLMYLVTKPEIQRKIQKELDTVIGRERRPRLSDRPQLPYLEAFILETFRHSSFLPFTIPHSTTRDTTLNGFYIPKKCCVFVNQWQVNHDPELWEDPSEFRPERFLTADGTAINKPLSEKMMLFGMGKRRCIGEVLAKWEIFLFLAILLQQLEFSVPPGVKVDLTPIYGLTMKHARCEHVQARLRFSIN
How it was run: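 20nM CYP1A2, 100uM Luciferin-ME (=Km), 100mM KPO4; cpd 10 min RT; +NADPH regen, 60 min RT; stop/detect 20 min; luminescence. Normalized to furafylline 57 uM = full inhibition.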

[3] = NFAT Signaling Pathway (AID 444; active = well fitted curve in either direction with a large enough effect, not every such curve was filed as active;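 note: carbachol stimulus at about its EC50 of 1 µM final; % is set by controls: 0 for no effect and ±100 for the full control effect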); details: Jurkat NFAT-bla M1, carbachol, beta-lactamase ratio, 5 h; at 7.69 µM (top of the series) unless noted
How it was run: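 Jurkat cells with NFAT-driven β-lactamase reporter and co-expressed M1 receptor, stimulated with carbachol (final 1 uM, ~EC50), compound titration, 5 h at 37 °C. CCF4 loaded 1 h at RT; 460/530 nm ratio gave %activity and AC50.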

[4] = Stat Signaling Pathway (AID 446; active = well fitted curve in either direction with a large enough effect, not every such curve was filed as active;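 note: ME-180 cervical cancer cells given 40 pM IL-6 alongside compound; SIE-controlled beta-lactamase reporter measured as 460/530 nm FRET emission ratio; % is set by controls: 0 for no effect and ±100 for the full control effect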); details: ME-180 SIE beta-lactamase reporter, IL-6 stimulated, 5 h; at 7.69 µM (top of the series) unless noted
How it was run: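 FRET read-out (405 nm excitation, 460/530 nm emission) of a beta-lactamase reporter under a STAT-inducible element in ME-180 cervical carcinoma cells. Cells with compound receive 40 pM IL-6 for 5 h. Values are normalised to AC90 stimulation and AC90 JAK-inhibitor controls.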

[5] = target: Glucocorticoid receptor (Homo sapiens) (UniProt P04150); assay: GR-EFC Redistribution (AID 451; calls by dose curve; note: potency is the fitted concentration of half-maximal effect); details: CHO-K1 GR-EFC translocation, beta-gal luminescence, 2 h
Sequence of Glucocorticoid receptor (Homo sapiens) (P04150 whole entry, looked up, the tested form may be a part): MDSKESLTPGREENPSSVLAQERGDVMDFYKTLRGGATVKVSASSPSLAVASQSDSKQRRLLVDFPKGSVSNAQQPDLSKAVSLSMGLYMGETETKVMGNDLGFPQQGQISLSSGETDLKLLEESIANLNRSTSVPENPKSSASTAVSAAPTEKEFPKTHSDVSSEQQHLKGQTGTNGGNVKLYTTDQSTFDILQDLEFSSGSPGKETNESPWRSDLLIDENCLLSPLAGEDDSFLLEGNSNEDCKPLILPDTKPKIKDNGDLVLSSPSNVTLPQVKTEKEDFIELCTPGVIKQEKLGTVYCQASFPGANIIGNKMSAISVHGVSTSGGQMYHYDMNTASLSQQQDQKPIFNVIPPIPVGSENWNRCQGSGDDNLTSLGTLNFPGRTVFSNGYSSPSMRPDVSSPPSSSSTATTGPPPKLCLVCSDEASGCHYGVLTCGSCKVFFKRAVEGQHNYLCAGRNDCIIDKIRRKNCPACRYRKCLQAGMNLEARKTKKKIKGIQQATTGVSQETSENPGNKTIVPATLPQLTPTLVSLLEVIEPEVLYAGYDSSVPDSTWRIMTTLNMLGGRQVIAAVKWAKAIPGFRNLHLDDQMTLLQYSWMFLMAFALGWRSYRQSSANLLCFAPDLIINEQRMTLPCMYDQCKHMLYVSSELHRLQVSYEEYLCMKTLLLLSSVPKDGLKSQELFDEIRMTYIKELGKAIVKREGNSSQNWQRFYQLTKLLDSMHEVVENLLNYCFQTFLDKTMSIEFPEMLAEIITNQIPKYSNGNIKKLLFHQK
How it was run: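 CHO-K1 cells expressing nuclear EA and GR-ED fragments of b-gal; compounds titrated up to 46 uM final, 2 h at 37 C. GR nuclear translocation read as complemented b-gal luminescence after 1 h RT detection.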

[6] = target: Mitogen-activated protein kinase 10 (Mus musculus) (UniProt Q61831); assay: JNK3 AlphaScreen Assay (AID 530; active = well fitted curve in either direction with a large enough effect, not every such curve was filed as active;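 note: kinase came from lysate of stimulated human HepG2 cells; signal reports phosphorylation of biotinylated GST-cJun 1-79 at Ser73 with 10 µM ATP; % is set by controls: 0 for no effect and ±100 for the full control effect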); details: JNK3 lysate, c-Jun phosphorylation; series mostly up to 57.1 µM
How it was run: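 HepG2 lysate (IL-1b/TNFa pre-activated) + biotin-GST-cJun 1-79 + anti-pSer73 cJun; cpd titration, 15 min RT; ATP 10 uM start; Tris pH 7.6, MgCl2, DTT, vanadate; beads in EDTA buffer; AlphaScreen.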

[7] = target: Cytochrome P450 3A4 (Homo sapiens) (UniProt P08684); assay: qHTS Assay for Inhibitors and Substrates of Cytochrome P450 3A4 (AID 884); details: recombinant CYP3A4, Luciferin-PPXE luminescence; series mostly up to 57.1 µM; note: nearly all actives have a fitted effect of over 50% in size; note: potency is the fitted concentration of half-maximal effect
Sequence of Cytochrome P450 3A4 (Homo sapiens) (P08684 whole entry, looked up): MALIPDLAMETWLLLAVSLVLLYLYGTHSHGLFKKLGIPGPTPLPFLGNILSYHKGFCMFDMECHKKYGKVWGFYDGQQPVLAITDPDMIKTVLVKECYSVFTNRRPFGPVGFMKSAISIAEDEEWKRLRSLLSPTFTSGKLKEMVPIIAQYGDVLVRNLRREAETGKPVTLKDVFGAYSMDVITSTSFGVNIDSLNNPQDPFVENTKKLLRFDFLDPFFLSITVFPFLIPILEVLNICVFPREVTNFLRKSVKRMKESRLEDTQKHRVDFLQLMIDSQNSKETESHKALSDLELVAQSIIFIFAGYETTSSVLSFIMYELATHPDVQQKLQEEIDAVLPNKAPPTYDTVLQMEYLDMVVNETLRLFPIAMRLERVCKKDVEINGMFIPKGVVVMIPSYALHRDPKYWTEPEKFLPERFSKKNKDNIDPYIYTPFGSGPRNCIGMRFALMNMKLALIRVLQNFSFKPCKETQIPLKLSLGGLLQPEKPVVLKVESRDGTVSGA
How it was run: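 Luminescent readout of luciferin produced by CYP3A4 (20 nM) dealkylation of Luciferin-PPXE, 25 uM (its KM). NADPH-driven reaction ran 60 min at RT after 10 min compound preincubation; data scaled to 57 uM ketoconazole as 100% inhibition.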

[8] = target: Cytochrome P450 3A4 (Homo sapiens) (UniProt P08684); assay: qHTS Assay for Activators of Cytochrome P450 3A4 (AID 885); details: recombinant CYP3A4, Luciferin-PPXE luminescence, 60 min; series mostly up to 57.1 µM; note: nearly all actives have a fitted effect of over 65% in size
How it was run: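 Luminescent readout of luciferin formed from 25 uM Luciferin-PPXE (KM level) by 20 nM CYP3A4 in 200 mM KPO4, with 60 min NADPH-driven reaction at room temperature after 10 min compound exposure. Ketoconazole (57 uM) defined 100% inhibition.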

[9] = target: Cytochrome P450 2D6 (Homo sapiens) (UniProt P10635); assay: qHTS Assay for Inhibitors and Substrates of Cytochrome P450 2D6 (AID 891); details: recombinant CYP2D6, luciferin-ME EGE luminescence; series mostly up to 57.1 µM; note: potency is the fitted concentration of half-maximal effect; nearly all actives have a fitted effect of over 60% in size
Sequence of Cytochrome P450 2D6 (Homo sapiens) (P10635 whole entry, looked up): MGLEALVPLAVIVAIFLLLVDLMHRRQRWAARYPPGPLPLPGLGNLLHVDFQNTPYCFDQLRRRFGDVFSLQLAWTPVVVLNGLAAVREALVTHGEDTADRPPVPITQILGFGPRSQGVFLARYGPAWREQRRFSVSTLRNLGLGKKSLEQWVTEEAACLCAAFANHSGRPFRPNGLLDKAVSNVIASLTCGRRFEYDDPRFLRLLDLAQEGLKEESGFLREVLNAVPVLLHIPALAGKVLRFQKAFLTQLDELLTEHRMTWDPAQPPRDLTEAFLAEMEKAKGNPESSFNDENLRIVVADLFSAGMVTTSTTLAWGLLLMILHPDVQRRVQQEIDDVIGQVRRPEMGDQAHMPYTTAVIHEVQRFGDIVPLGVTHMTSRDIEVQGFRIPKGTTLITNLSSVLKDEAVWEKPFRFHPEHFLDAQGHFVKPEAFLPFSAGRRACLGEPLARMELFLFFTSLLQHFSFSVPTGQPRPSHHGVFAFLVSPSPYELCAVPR
How it was run: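 Luminescent read-out of luciferin formed by 5 nM human CYP2D6 demethylating 30 uM Luciferin-ME EGE (Km level) over 60 min at room temperature after NADPH regeneration addition. Data normalized to full inhibition by 1.43 uM quinidine.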

[10] = Primary qHTS for small molecule stabilizers of the endoplasmic reticulum resident proteome: Secreted ER Calcium Modulated Protein (SERCaMP) assay (AID 1508630); details: SH-SY5Y GLuc-SERCaMP (Gaussia luciferase released on ER calcium loss) secretion, thapsigargin, luminescence; series mostly up to 38.4 µM; note: % is set by controls: 0 for no effect and ±100 for the full control effect
How it was run: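 The SH-SY5Y reporter protocol was run at 3 concentrations up to 38.3 uM (primary) or 11 concentrations (follow-up): 16 h compound, 100 nM thapsigargin for 4 h, then extracellular luciferase luminescence.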

[11] = AP1 Signaling Pathway (AID 357; active = well fitted curve in either direction with a large enough effect, not every such curve was filed as active; note: % is set by controls: 0 for no effect and ±100 for the full control effect); details: ME-180 AP-1-bla reporter, EGF-induced, beta-lactamase ratio, 5 h; at 7.69 µM (top of the series) unless noted
How it was run: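 In this screen, ME-180 cells in Opti-MEM with 0.5% dialyzed FBS received EC50 EGF and compound titrations for 5 h. AP-1 reporter beta-lactamase was detected via CCF4 ratio, giving AC50 for positive and negative modulators.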

[12] = target: 3',5'-cyclic-AMP phosphodiesterase 4B (Homo sapiens) (UniProt Q07343); assay: qHTS Assay for Inhibitors of PDE-IV (AID 607; active = well fitted activation curve with a large enough effect in the main read-out, with a control signal flat, not every such curve was filed as active; note: % of control where 0% means no effect); details: HEK293 ACTOne CNG channel cells, membrane potential fluorescence; series mostly up to 22.9 µM
Sequence of 3',5'-cyclic-AMP phosphodiesterase 4B (Homo sapiens) (Q07343 whole entry, looked up): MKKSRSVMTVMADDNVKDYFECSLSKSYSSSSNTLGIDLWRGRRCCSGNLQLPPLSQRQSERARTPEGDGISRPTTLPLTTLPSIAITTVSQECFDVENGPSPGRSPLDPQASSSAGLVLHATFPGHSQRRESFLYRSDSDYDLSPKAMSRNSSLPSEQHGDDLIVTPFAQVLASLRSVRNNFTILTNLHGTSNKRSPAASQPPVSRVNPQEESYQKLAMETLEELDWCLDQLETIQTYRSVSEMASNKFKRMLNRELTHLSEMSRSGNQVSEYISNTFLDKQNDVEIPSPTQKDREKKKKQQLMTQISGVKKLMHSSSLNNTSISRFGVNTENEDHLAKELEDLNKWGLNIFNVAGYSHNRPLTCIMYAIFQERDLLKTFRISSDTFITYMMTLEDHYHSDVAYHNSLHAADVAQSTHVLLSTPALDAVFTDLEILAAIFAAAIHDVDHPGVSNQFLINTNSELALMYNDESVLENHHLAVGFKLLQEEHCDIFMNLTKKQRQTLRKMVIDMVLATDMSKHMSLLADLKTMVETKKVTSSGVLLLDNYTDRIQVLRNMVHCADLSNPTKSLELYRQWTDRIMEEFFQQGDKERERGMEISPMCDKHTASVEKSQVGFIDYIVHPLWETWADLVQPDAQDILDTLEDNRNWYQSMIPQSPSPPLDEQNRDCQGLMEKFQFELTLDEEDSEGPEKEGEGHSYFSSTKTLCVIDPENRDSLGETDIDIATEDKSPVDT
How it was run: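 Cell-based read-out of cAMP via a modified cyclic nucleotide-gated channel and membrane potential dye (535/590 nm) in HEK293 cells expressing PDE4 endogenously. Compounds tested up to 22.9 uM final; 100 uM RO 20-1724 reference.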

[13] = qHTS Assay for Identification of Small Molecule Agonists for Hypoxia Response Element Signaling Pathway (AID 914; active = well fitted activation curve with a large enough effect in the signal ratio, with a control signal flat, not every such curve was filed as active; the % refers to the signal ratio; note: potency is the fitted concentration of half-maximal effect; for activation: % of control where 0% means no effect); details: ME-180 (cervical carcinoma) HRE-bla reporter, beta-lactamase ratio, CoCl2, 17 h; activation: active compounds read high
How it was run: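 In Opti-MEM containing 0.5% dialyzed FBS and 10 mM HEPES, ME-180 HRE-bla cells received a compound titration and EC50 CoCl2. They were incubated 17 hours, then CCF4-loaded 2.5 hours at room temperature before ratio reading.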

[14] = target: Glucocorticoid receptor (Homo sapiens) (UniProt P04150); assay: GR-GFP Redistribution (AID 450;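 active = compounds whose dose series gives a full or clear partial fitted curve of increased nuclear translocation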; note: potency is the fitted concentration of half-maximal effect); details: U2OS GR-GFP nuclear translocation, laser cytometry, 2 h
[15] = target: Cytochrome P450 2C19 (Homo sapiens) (UniProt P33261); assay: qHTS Assay for Inhibitors and Substrates of Cytochrome P450 2C19 (AID 899); details: recombinant CYP2C19, luciferin-H EGE luminescence; series mostly up to 57.1 µM; note: nearly all actives have a fitted effect of over 60% in size; note: potency is the fitted concentration of half-maximal effect
Sequence of Cytochrome P450 2C19 (Homo sapiens) (P33261 whole entry, looked up): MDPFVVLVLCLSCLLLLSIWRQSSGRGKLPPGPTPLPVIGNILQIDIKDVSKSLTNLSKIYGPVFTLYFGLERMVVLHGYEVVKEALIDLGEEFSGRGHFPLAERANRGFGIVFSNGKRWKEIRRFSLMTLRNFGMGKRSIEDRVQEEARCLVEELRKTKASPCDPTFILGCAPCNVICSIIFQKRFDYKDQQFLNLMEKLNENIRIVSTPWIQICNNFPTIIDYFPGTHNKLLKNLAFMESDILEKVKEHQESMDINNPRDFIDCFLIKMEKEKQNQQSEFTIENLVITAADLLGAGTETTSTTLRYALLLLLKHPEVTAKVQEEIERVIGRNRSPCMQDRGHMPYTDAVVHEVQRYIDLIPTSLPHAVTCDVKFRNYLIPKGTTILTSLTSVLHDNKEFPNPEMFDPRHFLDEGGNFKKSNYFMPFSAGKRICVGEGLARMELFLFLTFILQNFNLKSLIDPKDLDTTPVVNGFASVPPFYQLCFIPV
How it was run: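 5 nM human CYP2C19 with 10uM Luciferin-H EGE (at KM) in 50mM KPO4, compound preincubated 10 min at 37C, then NADPH regeneration for 60 min at 37C. Luciferin read by luminescence after detection reagent; normalized to 57uM ketoconazole as full inhibition.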

[16] = target: Cytochrome P450 2C9 (Homo sapiens) (UniProt P11712); assay: qHTS Assay for Inhibitors and Substrates of Cytochrome P450 2C9 (AID 883); details: recombinant CYP2C9, luciferin-H luminescence, 60 min; series mostly up to 57.1 µM; note: % is set by controls: 0 for no effect and ±100 for the full control effect; nearly all actives have a fitted effect of over 60% in size
Sequence of Cytochrome P450 2C9 (Homo sapiens) (P11712 whole entry, looked up): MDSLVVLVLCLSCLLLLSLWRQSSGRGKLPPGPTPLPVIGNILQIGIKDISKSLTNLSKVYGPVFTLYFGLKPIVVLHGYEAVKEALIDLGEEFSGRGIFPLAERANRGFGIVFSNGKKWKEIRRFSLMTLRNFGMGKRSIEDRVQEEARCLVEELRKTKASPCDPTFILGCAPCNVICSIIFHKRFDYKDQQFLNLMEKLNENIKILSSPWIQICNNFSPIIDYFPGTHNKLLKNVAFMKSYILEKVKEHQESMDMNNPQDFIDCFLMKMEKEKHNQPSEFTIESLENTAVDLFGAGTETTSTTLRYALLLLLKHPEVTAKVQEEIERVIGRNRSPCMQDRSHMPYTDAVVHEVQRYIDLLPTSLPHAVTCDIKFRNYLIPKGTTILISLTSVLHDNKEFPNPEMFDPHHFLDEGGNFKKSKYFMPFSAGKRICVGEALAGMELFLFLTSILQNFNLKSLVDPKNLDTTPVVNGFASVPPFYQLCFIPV
How it was run: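 Human CYP2C9 (10nM) with Luciferin-H at 100uM (its KM) in 25mM KPO4; compound preincubated 10 min at 37C, then NADPH regeneration for 60 min at 37C. Luciferin read by luminescence after detection reagent; normalized to 57uM sulphaphenazole as full inhibition.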

| Structure (SMILES) | Potency [1] | Potency [2] | activity change, negative = inhibition [3] | activity, negative = inhibition [4] | Potency [5] | Potency [6] | Potency [7] | Potency [8] | Potency [9] | outcome [10] | activity change, negative = inhibition [11] | Potency [12] | activation [13] | Potency [14] | Potency [15] | Potency [16] | Potency [13] |
| --- | --- | --- | --- | --- | --- | --- | --- | --- | --- | --- | --- | --- | --- | --- | --- | --- | --- |
| O=S(=O)(c1ccccc1)N1CCC[C@@]2(CCN(C(c3ccccc3)c3ccccc3)C2)C1 | > 11.4 µM | inactive | -29.6% | 13.8% | > 46 µM | inactive | 3.16 µM (active) | inactive | 0.631 µM (active) | inactive | – | – | – | – | – | – | – |
| O=C(c1cc(C(F)(F)F)cc(C(F)(F)F)c1)N1CCC2(CCCN(c3ccccn3)C2)CC1 | > 11.4 µM | – | – | -14.7% | > 46 µM | inactive | – | – | – | inactive | 10.7% | inactive | 2.81% | – | – | – | – |
| CCNc1ncc2ncc(=O)n(CCc3ccccc3)c2n1 | > 11.4 µM | 1 µM (active) | 9.34% | -25.4% | > 46 µM | – | – | inactive | – | inactive | – | inactive | – | > 9.22 µM | 0.631 µM (active) | – | – |
| CCNc1ncc2nc(-c3ccc(Cl)cc3)c(=O)n(-c3ccccc3)c2n1 | > 11.4 µM | 1 µM (active) | – | – | > 46 µM | inactive | – | – | – | inactive | – | – | – | > 9.22 µM | – | – | – |
| COc1ncc2nc(C)c(=O)n(CCC#N)c2n1 | > 11.4 µM | 15.8 µM (active) | -6.19% | -5.09% | > 46 µM | inactive | – | – | – | inactive | – | inactive | 7.94% | > 9.22 µM | inactive | inactive | – |
| Cn1c(=O)c(-c2ccccc2)nc2cnc(Oc3ccccc3)nc21 | > 11.4 µM | 2 µM (active) | 7.65% | -0.677% | > 46 µM | inactive | inactive | – | – | inactive | – | inactive | – | > 9.22 µM | – | – | – |
| COc1cccc(Cn2c(=O)c(-c3cccs3)nc3cnc(N4CCN(C)CC4)nc32)c1 | > 11.4 µM | 5.01 µM (active) | 160% [activator] (active) | – | > 46 µM | – | – | inactive | – | inactive | – | inactive | – | > 9.22 µM | – | inactive | – |
| CCNc1ncc2nc(-c3ccccc3)c(=O)n(-c3ccc(OC)cc3)c2n1 | > 11.4 µM | – | – | – | > 46 µM | inactive | – | – | – | inactive | 27.6% | – | – | > 9.22 µM | – | – | 3.16 µM (active) |
